DAX1 inh-1 – DAX1 (NR0B1) inhibitors on StAR promoter, primary screen, cell-based, luminescence, SF-1 (NR5A1), full-length DAX-1; HEK293T StAR-luciferase reporter, SF-1/DAX-1 repression relief; actives 1.1% (n = 370,000); inhibition, % at 6.8 µM;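 active = inhibition above the mean over all tested compounds plus 3 SD, cut at about 3.6% in these data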;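 note: 0% = DAX-1 cells with DMSO and 100% = cells lacking DAX-1 with DMSO; higher inhibition means more luminescence from relief of DAX-1 repression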
hcDAF-12 act – H. contortus DAF-12 nuclear receptor activators, primary screen, cell-based, luminescence, HEK293, lit1-tk-luc reporter; HEK293 hcDAF-12 lit1-tk-luc reporter; 0% DMSO, 100% Δ7-dafachronic acid; AID 652067, 2013; activation, % at 6.8 µM; actives 1.4% (n = 370,000);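 active = activation above the mean of all tested compounds plus 3 SD, cut at about 5.5% in these data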;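 note: 100% = response to 3 µM Δ7-dafachronic acid high control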
hgDAF-12 ag – H. glycines DAF-12 receptor agonists, primary screen, cell-based, luminescence, HEK293, GAL4 fusion, UAS-luciferase. HEK293 GAL4-hgDAF12 UAS-luciferase reporter, agonist luminescence; normalized to butyrate control. activation, % at 6.8 µM. actives 1.8% (n = 370,000). AID 687014, 2013;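 active = activation above a cutoff set at the mean of all screened compounds plus 3 SD, cut at about 10% in these data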;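 note: 0% = DMSO wells and 100% = sodium butyrate wells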
ssDAF12 agonist – S. stercoralis DAF-12 nuclear receptor activators, primary screen, cell-based, luminescence, HEK293, GRIP1 co-expression, lit1-tk-luc. Nuclear hormone receptor DAF-12 (Strongyloides stercoralis). HEK293 ssDAF-12/GRIP1 lit1-tk-luc reporter; % of 3 µM dafachronic acid response. activation, % at 6.8 µM. actives 1% (n = 370,000);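 active = activation above the mean over all tested compounds plus 3 SD, cut at about 0.9% in these data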;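 note: 0% = DMSO-only wells and 100% = 3 µM delta7-dafachronic acid wells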
DAX1 inh-2 – DAX1 (NR0B1) inhibitors, primary screen, cell-based, HEK293, Gal4-DAX1, luciferase luminescence; HEK293 Gal4-DAX1 luciferase reporter; actives 0.99% (n = 340,000); inhibition, % at 6.75 µM; Nuclear receptor subfamily 0 group B member 1 (Homo sapiens), P51843;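 active = inhibition above the mean over all tested compounds plus 3 SD, cut at about 4.2% in these data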;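 note: 0% = DAX1-transfected cells with DMSO and 100% = empty-vector control cells with DMSO; inhibition shows as a rise in luminescence from relieved DAX1 repression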
Target sequence (P51843 207-470 limits assumed): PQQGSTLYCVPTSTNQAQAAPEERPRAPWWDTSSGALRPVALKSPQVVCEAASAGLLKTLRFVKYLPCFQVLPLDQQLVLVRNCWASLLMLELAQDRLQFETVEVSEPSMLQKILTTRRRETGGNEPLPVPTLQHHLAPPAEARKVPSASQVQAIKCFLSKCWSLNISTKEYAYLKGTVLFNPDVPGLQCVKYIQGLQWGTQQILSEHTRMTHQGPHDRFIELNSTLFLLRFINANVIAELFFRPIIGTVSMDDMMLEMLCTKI
DAX1 conf – DAX1 (NR0B1) inhibitors relieving SF-1 repression, confirmation, cell-based, luminescence, HEK293T, full-length DAX-1, SF-1 activated StAR promoter; inhibition, % at 6.8 µM; shares compounds with DAX1 inh-1; HEK293T StAR-promoter luciferase reporter, SF-1/DAX-1 repression; actives 87% (n = 2,400); AID 652134, 2013;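 active = inhibition above the average of every tested compound plus 3 SD, cut at about 3.8% in these data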;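 note: 0% = DAX-1 cells with DMSO and 100% = no DAX-1 control cells with DMSO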
SF1 mutant ctr – StAR reporter signal changes without DAX1, counter-screen for DAX1 inhibitor project, cell-based, luminescence, AF-2 mutant SF-1, transactivation. actives 78% (n = 2,400). inhibition, % at 6.8 µM. AID 652136, 2013. HEK293 StAR-luciferase, SF-1 AF2 mutant. shares compounds with DAX1 inh-1;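 active = inhibition above the mean of all tested compounds plus 3 SD, cut at about 3% in these data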;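 note: 0% = DAX-1 transfected cells with DMSO and 100% = cells without DAX-1 with DMSO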
LXRb hcDAF ctr – LXR agonists, Gal4 luciferase reporter, confirmation, counter-screen for hcDAF-12 agonist project, cell-based, luminescence, HEK293, H. contortus campaign | shares compounds with hcDAF-12 act | AID 743027, 2013 | HEK293 Gal4-LXR tk-luc reporter, 24 h; normalized: DMSO 0%, positive control 100% | activation, % at 6.8 µM | 3,400 tested, under 10 active;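 active = mean percent activation of the reporter above a cutoff set as the average over tested compounds plus their standard deviation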
hcDAF12 conf – H. contortus DAF-12 receptor agonists, confirmation, cell-based, luminescence, HEK293, lit1-tk-luc, triplicate. shares compounds with hcDAF-12 act. HEK293 hcDAF-12 lit1-tk-luc reporter; % of Δ7-dafachronic acid response. activation, % at 6.8 µM. actives 61% (n = 3,400);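 active = mean activation across triplicate tests above the threshold derived from the earlier primary screen, cut at about 5.5% in these data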;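 note: 0% = DMSO only wells and 100% = 3 µM Δ7-dafachronic acid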
Starred values were filed as active, the others as inactive. Sampled rows, rich in hits. Any-hit rate of the full collection: about 4.1%.

`CC(C)c1onc(C(=O)N2CCOCC2)c1[N+](=O)[O-]` gave DAX1 inh-1 0, hcDAF-12 act -2, hgDAF-12 ag -1, ssDAF12 agonist -1 and DAX1 inh-2 -1.
COc1ccc(C2NC(=S)NC3=C2CCCC3=C2SCCS2)cc1 (stereo unspecified) was read as DAX1 inh-1 88*, hcDAF-12 act 7.9*, hgDAF-12 ag 50*, ssDAF12 agonist 0, DAX1 inh-2 5.0*, DAX1 conf 13*, SF1 mutant ctr 2, LXRb hcDAF ctr 0 and hcDAF12 conf 2.
`COc1ccc(-c2csc(-c3ccccc3)n2)c(OC)c1` gave DAX1 inh-1 8.9*, hcDAF-12 act 15*, hgDAF-12 ag 22*, ssDAF12 agonist 2.4*, DAX1 inh-2 4.6*, DAX1 conf 18*, SF1 mutant ctr 8.5*, LXRb hcDAF ctr 2 and hcDAF12 conf 11*.
C=CCNc1ccc2c(c1)OC[C@H](CC(C)C)NS2(=O)=O was read as DAX1 inh-1 -1, hcDAF-12 act 0, hgDAF-12 ag -3 and ssDAF12 agonist -1.
Cc1c(C(=O)NC2=NCCS2)oc2ccccc12 was read as DAX1 inh-1 5.3*, hcDAF-12 act 19*, hgDAF-12 ag 14*, ssDAF12 agonist 2.7*, DAX1 inh-2 1, DAX1 conf 14*, SF1 mutant ctr 7.2*, LXRb hcDAF ctr 2 and hcDAF12 conf 21*.
`COc1ccc(S(=O)(=O)N2CCN(Cc3ccco3)CC2)cc1` gave DAX1 inh-1 0, hcDAF-12 act -1, hgDAF-12 ag 0, ssDAF12 agonist -1 and DAX1 inh-2 4.
COc1ccccc1-c1nc(-c2ccc(Br)o2)no1 was read as DAX1 inh-1 7.9*, hcDAF-12 act 26*, hgDAF-12 ag 20*, ssDAF12 agonist 4.5*, DAX1 inh-2 2, DAX1 conf 17*, SF1 mutant ctr 8.2*, LXRb hcDAF ctr 2 and hcDAF12 conf 21*.
Screening CCCOc1ccc2c3c(c(=O)oc2c1)CCCC3 returned DAX1 inh-1 -1, hcDAF-12 act 0, hgDAF-12 ag 1, ssDAF12 agonist -1 and DAX1 inh-2 0.
For Cc1ccc(NC(=O)Cc2n[nH]c(=O)c3ccccc23)cc1S(=O)(=O)N1CCCCCC1 the results were DAX1 inh-1 -4, hcDAF-12 act -3, hgDAF-12 ag -7, ssDAF12 agonist -2 and DAX1 inh-2 -1.
Screening COC(=O)C1=C(C)N(Cc2ccc(C(F)(F)F)cc2)C(=NCC2CC2)NC1c1ccccc1C(F)(F)F (stereo unspecified) returned DAX1 inh-1 0, hcDAF-12 act 0, hgDAF-12 ag 5 and ssDAF12 agonist -2.
Clc1ccc(CNCC2CCCO2)cc1 (stereo unspecified) was read as DAX1 inh-1 1, hcDAF-12 act -1, hgDAF-12 ag -3, ssDAF12 agonist 0 and DAX1 inh-2 1.
For Cc1cc(C)c2nc(NC(=O)c3ccco3)sc2c1 the results were DAX1 inh-1 19*, hcDAF-12 act 6.6*, hgDAF-12 ag 10, ssDAF12 agonist 1.0*, DAX1 inh-2 0, DAX1 conf 13*, SF1 mutant ctr 3, LXRb hcDAF ctr 2 and hcDAF12 conf 9.2*.
Screening CC(C)c1ccc(-n2nc3ccc(N)cc3n2)cc1 returned DAX1 inh-1 5.1*, hcDAF-12 act 9.8*, hgDAF-12 ag 15*, ssDAF12 agonist 2.2*, DAX1 inh-2 0, DAX1 conf 14*, SF1 mutant ctr 7.8*, LXRb hcDAF ctr 2 and hcDAF12 conf 18*.
`C/C(=N/NC(=O)C1CCCC1)c1ccc(NC(=O)C(F)(F)F)cc1` gave DAX1 inh-1 0, hcDAF-12 act -1, hgDAF-12 ag 2, ssDAF12 agonist 0 and DAX1 inh-2 0.
For Cc1nnsc1S(=O)c1ccc(Br)cc1 (stereo unspecified) the results were DAX1 inh-1 -1, hcDAF-12 act -1, hgDAF-12 ag 0, ssDAF12 agonist -1 and DAX1 inh-2 -2.
Screening CC(C)c1ccc(-n2cnn(-c3ncccc3[N+](=O)[O-])c2=O)cc1 returned DAX1 inh-1 6.8*, hcDAF-12 act 22*, hgDAF-12 ag 22*, ssDAF12 agonist 2.4*, DAX1 inh-2 1, DAX1 conf 20*, SF1 mutant ctr 10*, LXRb hcDAF ctr 2 and hcDAF12 conf 14*.
Screening C/C(=N\NC(=O)c1ccccc1)C1C2C=CC(C2)C1(C)C (stereo unspecified) returned DAX1 inh-1 6.0*, hcDAF-12 act 8.3*, hgDAF-12 ag 9, ssDAF12 agonist 1.9*, DAX1 inh-2 5.3*, DAX1 conf 2, SF1 mutant ctr 0, LXRb hcDAF ctr 0 and hcDAF12 conf 4.
`Cc1ccnc(N/N=C/c2ccccc2)n1` gave DAX1 inh-1 4.6*, hcDAF-12 act 17*, hgDAF-12 ag 13*, ssDAF12 agonist 0, DAX1 inh-2 1, DAX1 conf 11*, SF1 mutant ctr 6.3*, LXRb hcDAF ctr 1 and hcDAF12 conf 3.
CC(Oc1cccc(Cl)c1)C(=O)Nc1ccc(N2CCOCC2)cc1N1CCOCC1 (stereo unspecified) was read as DAX1 inh-1 -1, hcDAF-12 act 2, hgDAF-12 ag -1, ssDAF12 agonist -1 and DAX1 inh-2 -2.

Screening results as filed in PubChem BioAssay.
